The text below walks through data of PubChem BioAssay (NCI).

SMILES strings stand for the structures. Compounds without any hit were thinned out: in the full panel of roughly 79,000, 15% have a hit. Values without a mark were called inactive. The source made the active and inactive calls. No stated cut-off is given here; in the data, active means growth inhibition above about 70%; inactive means the rest.

The first experiment is described as follows: NCI Yeast Anticancer Drug Screen. Data for the mec2-1 strain (AID 157). Particulars: S. cerevisiae mec2-1 strain, at 100.0 µM, active compounds read high. The gist of the method:
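Compounds were applied to mec2-1 yeast cells. Their growth was then compared with that of vehicle-treated cultures to give growth inhibition.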
Turning to `CCCc1cc(C(=O)OCC)cc(CCC)c1O`, the growth inhibition was 95% (active).

On to `CC(C)[N+]([O-])(CCCNc1c2ccccc2nc2cccc([N+](=O)[O-])c12)C(C)C`, for which the growth inhibition is 99% (active).

Regarding `COc1cc2c3c(cccc3c1)C(=O)N(CCN(C)C)C2=O`, the growth inhibition was 9%.

As for `NC(=O)NN=C(CS)CS`, the growth inhibition was 60%.

Regarding `Cc1ccc(NC(=O)/C(Cl)=C(\Cl)C(=O)O)cc1C`, the growth inhibition is 99% (active).

On to `CCN(CC)CC[n+]1ccc2c(C)c3[nH]c4ccc(O)cc4c3c(C)c2c1`, for which the growth inhibition was 43%.

Consider `CC(CC(C)(C)[N+](C)(C)C)[N+](C)(C)C` (stereo not drawn), for which the growth inhibition was -4%.

With `COc1ccc(OC)c2cc3ccccc3cc12`, the growth inhibition was 8%.

`Nc1ncncc1C(C1=C(O)COC1=O)C1=C(O)COC1=O`: the growth inhibition is 0%.

On to `CSC1=NNC(SC)=NN1`, for which the growth inhibition is 99% (active).

Turning to `Cc1c(Cl)ccc2c1S(=O)(=O)c1cccc(Cl)c1-2`, the growth inhibition was -32%.

As to `[O-][n+]1c2ccc(O)cc2nc2ccc(Cl)cc21`, the growth inhibition is 51%.

On to `COc1ccc2ccc3ccccc3c2c1C=O`, for which the growth inhibition was 96% (active).

For the compound `Nc1ccc2c(c1)C(=O)c1cccc(N)c1C2=O`, the growth inhibition is 82% (active).

On to `O=C(c1ccc(Cl)cc1Cl)C(Cl)Cl`, for which the growth inhibition is 98% (active).

Consider `COc1cc(C(=O)/C=C/c2ccccc2O)ccc1O`, for which the growth inhibition is 98% (active).

On to `O=Cc1cccc2ccc3ccccc3c12`, for which the growth inhibition is 96% (active).

On to `O=C(Nc1ccc(Cl)cc1)OCC#CCCl`, for which the growth inhibition is 8%.

As to `Cn1ccnc1Oc1ccc(Cl)cc1`, the growth inhibition was 97% (active).

As to `c1ccc2c(c1)C(=NCCCN1CCCCCC1)c1cccn1-2`, the growth inhibition was 98% (active).

Turning to `C/C(=N\O)C1CC2C=C(C#N)C1N(Cc1ccccc1)C2` (stereo not drawn), the growth inhibition is 0%.

Turning to `O=[N+]([O-])C(=C(Sc1ccccc1)Sc1ccccc1)C(Cl)=C(Cl)Cl`, the growth inhibition was 46%.

Turning to `CCCCCCCCCC/C=C\C(=O)O`, the growth inhibition is 95% (active).

For the compound `COc1ccc(N=C2C(=O)Nc3ccc(Br)cc32)cc1`, the growth inhibition is -20%.

Turning to `COc1ccccc1C(=O)OCC1CCCN2CCCCC12` (stereo not drawn), the growth inhibition is 98% (active).

Consider `CC(C)(Br)C(=O)/C=C/c1ccc(Cl)c(Cl)c1`, for which the growth inhibition is -1%.

Regarding `Nc1ccccc1CC(O)C(=O)O` (stereo not drawn), the growth inhibition was 90% (active).

With `CC(=O)N/N=C/C(C)(C)C(C)(C)/C=N/NC(C)=O`, the growth inhibition is 11%.

In the case of `CN(C)c1nc2sc3c(c2c(=O)o1)CCCC3`, the growth inhibition was 39%.

For the compound `CC(C)OC(=O)Oc1ccccc1OC(=O)OC(C)C`, the growth inhibition was -1%.

As for `Cc1ccc(N)c(S)c1`, the growth inhibition is 98% (active).

For `O=C(O)c1ccccc1NC(=S)c1ccccc1`, the growth inhibition was 10%.

As for `COC(=O)c1ccc(NCC2=CC(=O)C=CC2=O)cc1O`, the growth inhibition was 89% (active).

Take `NC(N)=N/N=C\c1c2ccccc2cc2ccccc12`: the growth inhibition was 93% (active).

`COC(=O)CSSCc1ccc([N+](=O)[O-])cc1`: the growth inhibition is 97% (active).

As to `CCS(=O)(=O)c1ccc(/C=C/C=N/NC(=S)NCC(C)C)cc1`, the growth inhibition is 4%.

In the case of `N#CC(C(=O)Nc1ccccc1)C1=C(Cl)C(=O)c2ccccc2C1=O` (stereo not drawn), the growth inhibition is 96% (active).

For `C[C@H](CCC(=O)NN)[C@H]1CC[C@H]2[C@@H]3CC[C@@H]4C[C@H](O)CC[C@]4(C)[C@H]3CC[C@]12C`, the growth inhibition was 17%.

Take `CC[n+]1ccc2c(C)c3[nH]c4ccc(O)cc4c3c(C)c2c1`: the growth inhibition was 24%.

The nature of the next experiment: NCI Yeast Anticancer Drug Screen. Data for the rad14 strain (AID 159).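 Further: 0% = growth of vehicle-treated control cultures.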 Particulars: S. cerevisiae rad14 strain growth inhibition; at 1.2 µM; active compounds read high. The gist of the method: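 A mutant yeast strain defective in DNA damage repair is treated with compound; inhibition of its growth is scored against untreated, vehicle-exposed cultures.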
For the compound `CCCc1cc(C(=O)OCC)cc(CCC)c1O`, the growth inhibition was -1%.

With `CC(C)[N+]([O-])(CCCNc1c2ccccc2nc2cccc([N+](=O)[O-])c12)C(C)C`, the growth inhibition was 50%.

Regarding `COc1cc2c3c(cccc3c1)C(=O)N(CCN(C)C)C2=O`, the growth inhibition is -33%.

For `NC(=O)NN=C(CS)CS`, the growth inhibition is -2%.

In the case of `Cc1ccc(NC(=O)/C(Cl)=C(\Cl)C(=O)O)cc1C`, the growth inhibition was 3%.

Consider `CCN(CC)CC[n+]1ccc2c(C)c3[nH]c4ccc(O)cc4c3c(C)c2c1`, for which the growth inhibition was -3%.

Regarding `CC(CC(C)(C)[N+](C)(C)C)[N+](C)(C)C` (stereo not drawn), the growth inhibition is 2%.

In the case of `COc1ccc(OC)c2cc3ccccc3cc12`, the growth inhibition was -4%.

As for `Nc1ncncc1C(C1=C(O)COC1=O)C1=C(O)COC1=O`, the growth inhibition was -2%.

With `CSC1=NNC(SC)=NN1`, the growth inhibition is -16%.

On to `Cc1c(Cl)ccc2c1S(=O)(=O)c1cccc(Cl)c1-2`, for which the growth inhibition is 2%.

As for `[O-][n+]1c2ccc(O)cc2nc2ccc(Cl)cc21`, the growth inhibition is 0%.

As to `COc1ccc2ccc3ccccc3c2c1C=O`, the growth inhibition is 3%.

As for `Nc1ccc2c(c1)C(=O)c1cccc(N)c1C2=O`, the growth inhibition is 5%.

For the compound `O=C(c1ccc(Cl)cc1Cl)C(Cl)Cl`, the growth inhibition is -17%.

Take `COc1cc(C(=O)/C=C/c2ccccc2O)ccc1O`: the growth inhibition was -6%.

With `O=Cc1cccc2ccc3ccccc3c12`, the growth inhibition was -1%.

Take `O=C(Nc1ccc(Cl)cc1)OCC#CCCl`: the growth inhibition is 3%.

For the compound `Cn1ccnc1Oc1ccc(Cl)cc1`, the growth inhibition is -5%.

Take `c1ccc2c(c1)C(=NCCCN1CCCCCC1)c1cccn1-2`: the growth inhibition was -15%.

Regarding `C/C(=N\O)C1CC2C=C(C#N)C1N(Cc1ccccc1)C2` (stereo not drawn), the growth inhibition is -3%.

As for `O=[N+]([O-])C(=C(Sc1ccccc1)Sc1ccccc1)C(Cl)=C(Cl)Cl`, the growth inhibition is 4%.

`CCCCCCCCCC/C=C\C(=O)O`: the growth inhibition was -3%.

For `COc1ccc(N=C2C(=O)Nc3ccc(Br)cc32)cc1`, the growth inhibition is -22%.

For the compound `COc1ccccc1C(=O)OCC1CCCN2CCCCC12` (stereo not drawn), the growth inhibition is 10%.

In the case of `CC(C)(Br)C(=O)/C=C/c1ccc(Cl)c(Cl)c1`, the growth inhibition is 4%.

With `Nc1ccccc1CC(O)C(=O)O` (stereo not drawn), the growth inhibition was -3%.

For `CC(=O)N/N=C/C(C)(C)C(C)(C)/C=N/NC(C)=O`, the growth inhibition is 3%.

Take `CN(C)c1nc2sc3c(c2c(=O)o1)CCCC3`: the growth inhibition is 1%.

On to `CC(C)OC(=O)Oc1ccccc1OC(=O)OC(C)C`, for which the growth inhibition is -6%.

Regarding `Cc1ccc(N)c(S)c1`, the growth inhibition was -43%.

Regarding `O=C(O)c1ccccc1NC(=S)c1ccccc1`, the growth inhibition is 2%.

With `COC(=O)c1ccc(NCC2=CC(=O)C=CC2=O)cc1O`, the growth inhibition is 33%.

Consider `NC(N)=N/N=C\c1c2ccccc2cc2ccccc12`, for which the growth inhibition was -50%.

In the case of `COC(=O)CSSCc1ccc([N+](=O)[O-])cc1`, the growth inhibition is 0%.

Take `CCS(=O)(=O)c1ccc(/C=C/C=N/NC(=S)NCC(C)C)cc1`: the growth inhibition was 4%.

Take `N#CC(C(=O)Nc1ccccc1)C1=C(Cl)C(=O)c2ccccc2C1=O` (stereo not drawn): the growth inhibition was -26%.

Consider `C[C@H](CCC(=O)NN)[C@H]1CC[C@H]2[C@@H]3CC[C@@H]4C[C@H](O)CC[C@]4(C)[C@H]3CC[C@]12C`, for which the growth inhibition was 0%.

Consider `CC[n+]1ccc2c(C)c3[nH]c4ccc(O)cc4c3c(C)c2c1`, for which the growth inhibition was -22%.
